# FLuc counter = inhibits or activates purified firefly luciferase, miR-21 counter-screen; purified FLuc, Km substrates, luminescence inhibition; Potency, µM (doses to about 57.5 µM), for the others: at the top dose activity change, negative = inhibition, actives largely listed as inhibitors; 6.9% of 360,000 active; AID 588342;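 note: plate controls were vehicle for no effect and reference inhibitor for full effect; nearly all actives have a fitted effect of over 55% in size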
# Target sequence (P08659 whole entry, looked up): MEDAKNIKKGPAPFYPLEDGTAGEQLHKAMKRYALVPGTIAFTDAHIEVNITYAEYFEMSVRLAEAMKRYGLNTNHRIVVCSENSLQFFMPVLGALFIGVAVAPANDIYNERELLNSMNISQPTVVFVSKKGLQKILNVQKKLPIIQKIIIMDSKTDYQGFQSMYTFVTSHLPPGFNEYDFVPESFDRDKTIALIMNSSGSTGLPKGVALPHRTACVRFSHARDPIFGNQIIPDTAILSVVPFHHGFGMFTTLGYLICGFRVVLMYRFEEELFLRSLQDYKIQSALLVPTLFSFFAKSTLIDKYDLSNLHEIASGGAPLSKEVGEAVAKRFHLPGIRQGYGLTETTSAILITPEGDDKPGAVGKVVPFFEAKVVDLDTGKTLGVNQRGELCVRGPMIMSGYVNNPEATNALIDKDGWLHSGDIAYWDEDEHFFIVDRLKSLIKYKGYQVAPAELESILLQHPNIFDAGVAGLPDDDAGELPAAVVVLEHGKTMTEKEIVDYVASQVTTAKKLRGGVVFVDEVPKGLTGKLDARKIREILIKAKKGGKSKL
#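 Biochemical qHTS of compounds, final roughly 60 µM downward over six points, against 10 nM purified firefly luciferase using Km concentrations of substrates (10 uM D-luciferin, 10 uM ATP) in Tris acetate pH 7.5 buffer; luminescence output.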
# NPC1 prom act = activators of NPC1 promoter. 2.4% of 320,000 active. Potency, µM (top dose mostly 9.22 µM), inactives show at the highest dose activation, usual class: activators. Huh7 NPC1 promoter luciferase reporter, 24 h; note: % of control where 0% means no effect; nearly all actives have a fitted effect of over 60% in size
#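 Luminescence read-out of NPC1 promoter-driven luciferase in stably transfected Huh7 cells; compounds delivered in DMSO and left 24 h at 37C, 5% CO2, qHTS titration format.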
# ELG1 genotoxic = genotoxicity induction in ELG1-luciferase HEK293T cells. HEK293T ELG1-luciferase reporter, luminescence, 16 h. Potency, µM (titrated, usually from 46 µM), for inactives: top-dose activity change, positive = activation, actives largely listed as activators. 1.3% of 330,000 active. AID 504466; note: % of control where 0% means no effect; nearly all actives have a fitted effect of over 60% in size
#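 Quantitative HTS format in 1536-well plates. HEK293T ELG1-luciferase reporter cells receive test compound and are incubated 16 hr at 37 °C, 5% CO2; ONE-Glo added, 30 min room temperature, then luminescence read.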
# SMN2 splice up = increases expression of the SMN2 splice variant. HEK293 SMN2-luciferase splicing reporter, luminescence, 30-36 h. Potency, µM (titrated, usually from 46.1 µM), without a hit: at the top dose activity change, positive = activation, actives largely listed as activators. 2.8% of 210,000 active. AID 1458; note: % of control where 0% means no effect; nearly all actives have a fitted effect of over 55% in size
#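 HEK293 cells carry an SMN2 minigene-luciferase reporter in which exon 7 inclusion puts luciferase in frame. Cells were seeded at 2000 cells/well, attached for 10-12 hours, then exposed to compounds for 30-36 hours at 37C before ONE-Glo luminescence.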
# Rab9 prom act = activators of Rab9 promoter | Huh7 Rab9 promoter-luciferase reporter, luminescence, 24 h | Potency, µM (series often up to 9.22 µM), inactives show top-dose activation, negative = inhibition, usual class: activators | 2.8% of 320,000 active | AID 485297; note: % of control where 0% means no effect; nearly all actives have a fitted effect of over 60% in size
#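 Huh7 reporter line, Rab9 promoter upstream of luciferase. Compound exposure 24 h at 37 °C in reduced-serum medium with 10% FBS. Read-out: luminescence.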
# ELG1 repair inh = ELG1-dependent DNA repair inhibition. AID 504467. 2.3% of 330,000 active. Potency, µM (titrated, usually from 46.1 µM), for the others: at the highest dose activity change, negative = inhibition, actives largely listed as inhibitors. HEK293T ELG1-luciferase reporter, luminescence, 16 h; DNA damage induced by 5-fluorouridine; note: % is set by controls: 0 for no effect and ±100 for the full control effect; nearly all actives have a fitted effect of over 55% in size
#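 Luminescence from the luciferase reporter, measured 30 min after ONE-Glo reagent at room temperature, was the read-out. Beforehand, 2,000 cells per well were exposed for 16 hr at 37 °C to 5-fluorouridine together with compound or vehicle.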
# * = called active by the depositor; ? = inconclusive; nt = no result shown; [ ] = remark or other dose. This is a sample that favours compounds with a hit; in the whole collection about 9.4% have one here. Calls come from the whole dose curve; as a rule, active = well fitted curve in the direction sought with a large enough effect; inconclusive = small, poorly fitted or top-dose-only effect, or another doubt; inactive = no such curve, though single readings can be large; an effect the other way counts as inactive or inconclusive. Potency is the fitted concentration of half-maximal effect.
SMILES,FLuc counter,NPC1 prom act,ELG1 genotoxic,SMN2 splice up,Rab9 prom act,ELG1 repair inh
Cc1ccc2[nH]c3c(c2c1)CC/C(=C/c1ccccc1)C3=O,4.78µM*,28.2%,?,?,?,?
O=C1c2ccccc2NC2(CCCCC2)N1c1ccc(O)cc1,?,16.1%,?,8.91µM*,18.5%,?
Cc1cc(C)nc(Nc2n[nH]c(-c3ccccc3Br)n2)n1,9.53µM*,?,18.4µM*,81.2%,?,?
COc1ccc(Cl)cc1NC(=O)CCc1c(C)nc2c(c1C)c(=O)n(C)c(=O)n2C,0.4%,nt,nt,-2.8%,nt,nt
CC(=O)N1CCN(c2ccc(NC(=O)c3ccc4c(c3)OCCO4)cc2)CC1,?,-1.1%,6.4%,-17.0%,0.7%,1.9%
COc1ccc(NC(=O)Nc2ccc3c(c2)C(=O)N([C@H](C)CO)C[C@H](C)[C@@H](CN(C)S(=O)(=O)c2ccc(F)cc2)O3)cc1,nt,nt,-0.5%,nt,nt,-24.4%
CC(C)(C)c1ccc(-c2nnc(SCC(=O)c3ccc4c(c3)OCCO4)o2)cc1,23.9µM*,-2.3%,-3.2%,-40.4%,-16.9%,5.9%
c1ccc(CCNc2ccccn2)nc1,nt,nt,nt,1.1%[9.22 µM],nt,nt
COc1cccc(NC(=O)c2ccccc2-c2nc(-c3ccc(Cl)cc3)no2)c1,13.5µM*,9.4%,-3.2%,-1.5%,9.5%,?
COC(=O)CC1C(=O)NCCN1C(=O)CSc1nnc(Nc2ccc(OC)cc2)s1 (stereo not drawn),21.3µM*,6.3%,6.0%,nt,1.5%,5.0%
COc1ccc(/C=C/c2nc3ccccc3c(=O)o2)cc1,0.601µM*,?,0.82µM*,nt,0.0891µM*,?
CN(C)c1ccc(C2CC(c3c(O)n(C4CCCCC4)c(=O)[nH]c3=O)=Nc3ccccc3S2)cc1 (stereo not drawn),-12.5%,nt,nt,nt,nt,nt
Cc1ccc(S(=O)(=O)N/N=C\c2ccc3c(c2)OCO3)cc1,15.1µM*,-4.6%,2.1%,8.7%,4.8%,3.9%
O=C(CSc1nnc(-c2ccc(O)cc2)o1)Nc1ccc2c(c1)OCCO2,?,3.16µM*,15.4%,15.8µM*,3.98µM*,?
COCC(=O)Nc1c(C(=O)Nc2ccc(C)cc2)oc2ccccc12,-8.2%,nt,nt,7.94µM*,nt,nt
Cc1cc(C)nc(Nc2ccccc2Br)n1,-13.6%,1.8%,5.4%,-0.6%,0.2%,0.0%
CN(C1CCCCC1)S(=O)(=O)c1ccc(C(=O)N2CCN(c3nc4ccccc4s3)CC2)cc1,0.6%,-8.0%,-0.7%,-65.9%,-21.2%,9.2µM*
CCCN(CC1CC1)C(=O)CSc1ncnc2sc(C)c(C)c12,-1.1%,0.0%,-6.0%,-29.0%,-1.7%,18.4µM*
CCC(C)NC(=O)Cn1c(=O)n(-c2ccc(Cl)c(Cl)c2)c(=O)c2c(C)c(C(=O)N(CC)CC)sc21 (stereo not drawn),0.0%,nt,nt,nt,nt,nt
CCn1ccnc1CN(C)C(=O)c1cc(COc2ccccc2SC)on1,12µM*,?,?,nt,2.82µM*,?
COC(=O)c1c(N)sc(Cc2ccccc2)c1C,-6.3%,-2.4%,0.4%,nt,0.7%,-3.1%
CCc1cccc(NC(=O)C(Cc2ccccc2)NS(=O)(=O)c2ccc3c(c2)c(=O)n(C)c(=O)n3C)c1 (stereo not drawn),-11.7%,nt,nt,21.5%,nt,nt
Cc1oc(C(C)(C)C)cc1C(=O)Nc1ccc(C(=O)O)cc1,16.9µM*,?,17.3%,?,?,?
O=C1c2ccccc2C(=O)C1c1ccc(Br)cc1,6.01µM*,?,?,nt,10.2%[1.84 µM],?
C/C(=N\Nc1ccccn1)c1ccc(C(C)C)cc1,9.53µM*,?,12.7%,?,?,?
SMILES,FLuc counter,NPC1 prom act,ELG1 genotoxic,SMN2 splice up,Rab9 prom act,ELG1 repair inh
CCc1ccc(C(=O)COC(=O)c2ccccc2OC)cc1,0.477µM*,2.24µM*,?,nt,3.16µM*,19.6%
CC(Oc1ccccc1F)C(=O)N1CCC(c2nc3ccccc3o2)CC1 (stereo not drawn),-8.4%,nt,nt,nt,nt,nt
Cc1nnsc1-c1nc2ccccc2[nH]1,-7.6%,6.5%,-0.1%,-14.5%,0.0%,0.0%
CCOc1ccccc1N1CC(c2nc3ccccc3n2CCOc2ccccc2OC)CC1=O (stereo not drawn),-10.9%,nt,nt,2.3%,nt,nt
Cc1onc(-c2ccccc2)c1-c1csc(N/N=C/c2ccccc2)n1,-8.6%,-2.0%,-7.5%,nt,0.3%,?
CCOC(=O)c1cnc(N2CCN(c3ccc(C)cc3C)CC2)c2ccccc12,-2.2%,nt,nt,nt,nt,nt
CCCOc1ccccc1/C=C(\C#N)C(=O)Nc1cccnc1,19µM*,8.3%,?,nt,28.0%,?
OC[C@@H]1O[C@@H](n2cnc3c(SCc4ccccc4)ncnc32)[C@@H](O)[C@H]1O,nt,nt,nt,-8.9%[9.22 µM],nt,nt
CCOC(=O)c1c(S(=O)(=O)N2CCC(C(=O)NCc3ccccc3Cl)CC2)c(C)n(C)c1C,3.8%,nt,nt,nt,nt,nt
Clc1ccc(/C=N/Nc2ncnc3ccccc23)cc1Cl,8.49µM*,?,?,?,3.98µM*,?
CCOc1ccccc1N1CCN(S(=O)(=O)c2ccc(C3CCCCC3)cc2)CC1,4.4%,nt,nt,-14.8%,nt,nt
Cc1cc(C)n(-c2nc(N(c3ccccc3)c3ccccc3)nc(-n3nc(C)cc3C)n2)n1,1.9%,-5.3%,-11.1%,-114.7%,-5.0%,25.9µM*
CCc1ccccc1N1CC(c2nnc(NC(=O)c3ccco3)s2)CC1=O (stereo not drawn),-12.2%,nt,nt,nt,nt,nt
O=C(Nc1ccccc1N1CCN(C(=O)c2ccc(Cl)cc2)CC1)c1ccc2c(c1)OCO2,2.0%,4.1%,-5.9%,?,-5.4%,16.4µM*
CCOc1ccccc1CNC(=O)c1cc2cc(S(=O)(=O)N3CCCCC3)ccc2n1C,0.6%,nt,nt,nt,nt,nt
O=C(COC(=O)c1cc(S(=O)(=O)N2CCCCC2)ccc1N1CCOCC1)c1ccc(F)cc1,-0.6%,-0.2%,1.2%,nt,-1.9%,10.3µM*
C/C(=N\Nc1ncc(Cl)cc1Cl)c1ccc(C#N)cc1,2.7%,-5.3%,0.0%,-9.1%,-4.8%,14.1%
O=C(CSc1nc2cc(Cl)ccc2o1)N1CCOCC1,-5.0%,3.5%,4.0%,19.6%,0.5%,15.7%
CCN1C(=O)c2ccccc2S(=O)c2ccc(C(=O)N3CCN(c4cccc(Cl)c4)CC3)cc21 (stereo not drawn),-0.7%,nt,nt,16.0%,nt,nt
CC(=O)c1ccc(OCc2cc(C(=O)N3CC4C[C@@H]5CC3C[C@H](C4)C5)no2)cc1,9.53µM*,2.51µM*,?,nt,3.16µM*,?
O=C(CSc1nc2c([nH]c3ccccc32)c(=O)n1-c1ccccc1)Nc1cccc(C(F)(F)F)c1,3.7%,nt,nt,nt,nt,nt
CCOc1ccccc1NC(=O)c1nnn(-c2ccc3c(c2)OCCO3)c1N,16.9µM*,-4.2%,-1.7%,nt,?,?

# Screens: PubChem, National Center for Advancing Translational Sciences (NCATS)
